Source: PubChem BioAssay AID1159580 (chemical genetic matrix, 2015)
Where “and” joins values, the source holds several entries; their conditions need not be identical. Equal values may be shown once. Among all 5,500 compounds or so, about 2,000 (36%) were called active. About 18% were inconclusive and are not listed. No stated cut-off is given here; in the data, active means normalized growth mostly below about 0.91 (no sharp cut-off); inconclusive means no clear call, values can overlap the other calls; inactive means mostly above about 0.92. The list shows a part of the results.

Assay: chemical genetic growth profiling, strain panel (AID 1159580);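 further: tested at 20 µM; growth read once vehicle control cultures reached saturation at 30 °C; 1 = growth at the plate median or of vehicle wells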
Settings: growth OD

Measured: normalized growth

N[C@@H](C(=O)N[C@@H]1C(=O)N2C(C(=O)O)=C(Cl)CS[C@H]12)c1ccccc1
inactive: S. cerevisiae deletion strains, locus YAL013W, strain DEP1, stronger effect = lower value 1.01 | S. cerevisiae deletion strains, locus YBR021W, strain FUR4, stronger effect = lower value 1 | S. cerevisiae deletion strains, locus YBR229C, strain ROT2, stronger effect = lower value 1.02 | S. cerevisiae deletion strains, locus YCL029C, strain bik1, stronger effect = lower value 1.03 | S. cerevisiae deletion strains, locus YDL035C, strain GPR1, stronger effect = lower value 1.01 | S. cerevisiae deletion strains, locus YDL074C, strain BRE1, stronger effect = lower value 1.02 | S. cerevisiae deletion strains, locus YDL101C, strain DUN1, stronger effect = lower value 1.01 | S. cerevisiae deletion strains, locus YDL134C, strain PPH21, stronger effect = lower value 1.01 | S. cerevisiae deletion strains, locus YDL185W, strain tfp1, stronger effect = lower value 1.02 | S. cerevisiae deletion strains, locus YDL192W, strain arf1, stronger effect = lower value 1.02 | S. cerevisiae deletion strains, locus YDR101C, strain arx1, stronger effect = lower value 1.01 | S. cerevisiae deletion strains, locus YDR150W, strain NUM1, stronger effect = lower value 1.01 | S. cerevisiae deletion strains, locus YDR162C, strain NBP2, stronger effect = lower value 1.02 | S. cerevisiae deletion strains, locus YDR318W, strain mcm21, stronger effect = lower value 1.02 | S. cerevisiae deletion strains, locus YDR388W, stronger effect = lower value 1.02 | S. cerevisiae deletion strains, locus YDR502C, strain sam2, stronger effect = lower value 1.02 | S. cerevisiae deletion strains, locus YEL061C, strain CIN8, stronger effect = lower value 1.01 | S. cerevisiae deletion strains, locus YER110C, stronger effect = lower value 1.03 | S. cerevisiae deletion strains, locus YER155C, strain BEM2, stronger effect = lower value 1 | S. cerevisiae deletion strains, locus YER167W, strain BCK2, stronger effect = lower value 1.01 | S. cerevisiae deletion strains, locus YGL078C, strain dbp3, stronger effect = lower value 1.02 | S. cerevisiae deletion strains, locus YGL086W, strain mad1, stronger effect = lower value 1.01 | S. cerevisiae deletion strains, locus YGL248W, strain PDE1, stronger effect = lower value 1.02 | S. cerevisiae deletion strains, locus YGR078C, strain PAC10, stronger effect = lower value 1.01 | S. cerevisiae deletion strains, locus YGR135W, strain pre9, stronger effect = lower value 1.01 | S. cerevisiae deletion strains, locus YGR229C, strain SMI1, stronger effect = lower value 1.01 | S. cerevisiae deletion strains, locus YGR252W, strain gcn5, stronger effect = lower value 1.04 | S. cerevisiae deletion strains, locus YHR030C, strain SLT2, stronger effect = lower value 1.01 and 0.982 | S. cerevisiae deletion strains, locus YHR079C, strain IRE1 (second series), stronger effect = lower value 1.02 | S. cerevisiae deletion strains, locus YHR079C, strain IRE1, stronger effect = lower value 0.976 | S. cerevisiae deletion strains, locus YHR094C, strain hxt1, stronger effect = lower value 1.02 | S. cerevisiae deletion strains, locus YHR129C, strain ARP1, stronger effect = lower value 1.01 | S. cerevisiae deletion strains, locus YHR200W, strain rpn10, stronger effect = lower value 1.03 | S. cerevisiae deletion strains, locus YIL066C, strain RNR3, stronger effect = lower value 1.03 | S. cerevisiae deletion strains, locus YIL073C, strain SPO22, stronger effect = lower value 1.08 | S. cerevisiae deletion strains, locus YIL125W, strain kgd1, stronger effect = lower value 1.02 | S. cerevisiae deletion strains, locus YIR030C, strain dcg1, stronger effect = lower value 1.03 | S. cerevisiae deletion strains, locus YJL095W, strain BCK1, stronger effect = lower value 1.01 and 0.976 | S. cerevisiae deletion strains, locus YJL134W, strain LCB3, stronger effect = lower value 1.01 | S. cerevisiae deletion strains, locus YJL168C, strain set2, stronger effect = lower value 1.02 | S. cerevisiae deletion strains, locus YJL187C, strain SWE1 (second series), stronger effect = lower value 1.02 | S. cerevisiae deletion strains, locus YJR043C, strain POL32, stronger effect = lower value 1.01 | S. cerevisiae deletion strains, locus YJR066W, strain TOR1, stronger effect = lower value 0.928 | S. cerevisiae deletion strains, locus YJR075W, strain HOC1, stronger effect = lower value 0.999 | S. cerevisiae deletion strains, locus YKL009W, strain mrt4, stronger effect = lower value 1.02 | S. cerevisiae deletion strains, locus YKL068W, stronger effect = lower value 1.03 | S. cerevisiae deletion strains, locus YKL085W, strain MDH1 (second series), stronger effect = lower value 1.02 | S. cerevisiae deletion strains, locus YKL085W, strain MDH1, stronger effect = lower value 1.02 | S. cerevisiae deletion strains, locus YKL190W, strain CNB1, stronger effect = lower value 1.01 | S. cerevisiae deletion strains, locus YKR001C, strain vps1, stronger effect = lower value 1.02 | S. cerevisiae deletion strains, locus YLR039C, strain RIC1, stronger effect = lower value 1.05 | S. cerevisiae deletion strains, locus YLR058C, strain SHM2, stronger effect = lower value 1.01 | S. cerevisiae deletion strains, locus YLR102C, strain apc9, stronger effect = lower value 1.03 | S. cerevisiae deletion strains, locus YLR113W, strain HOG1, stronger effect = lower value 1 | S. cerevisiae deletion strains, locus YLR262C, strain YPT6, stronger effect = lower value 1.04 | S. cerevisiae deletion strains, locus YLR268W, strain sec22, stronger effect = lower value 1.02 | S. cerevisiae deletion strains, locus YLR330W, strain CHS5, stronger effect = lower value 1.01 | S. cerevisiae deletion strains, locus YLR342W, strain FKS1 (second series), stronger effect = lower value 0.986 | S. cerevisiae deletion strains, locus YLR371W, strain rom2, stronger effect = lower value 1.01 | S. cerevisiae deletion strains, locus YLR418C, strain cdc73, stronger effect = lower value 1.03 | S. cerevisiae deletion strains, locus YML016C, strain PPZ1, stronger effect = lower value 1.01 | S. cerevisiae deletion strains, locus YML032C, strain rad52, stronger effect = lower value 1.02 | S. cerevisiae deletion strains, locus YML124C, strain tub3, stronger effect = lower value 1.02 | S. cerevisiae deletion strains, locus YMR078C, strain ctf18, stronger effect = lower value 1.04 | S. cerevisiae deletion strains, locus YMR223W, strain ubp8, stronger effect = lower value 1.02 | S. cerevisiae deletion strains, locus YMR263W, strain SAP30, stronger effect = lower value 1.01 | S. cerevisiae deletion strains, locus YMR307W, strain GAS1, stronger effect = lower value 1.05 | S. cerevisiae deletion strains, locus YNL067W, strain RPL9B, stronger effect = lower value 1.01 | S. cerevisiae deletion strains, locus YNL128W, strain TEP1, stronger effect = lower value 0.998 | S. cerevisiae deletion strains, locus YNL153C, strain GIM3, stronger effect = lower value 1.01 | S. cerevisiae deletion strains, locus YNL183C, strain NPR1, stronger effect = lower value 0.932 | S. cerevisiae deletion strains, locus YNL233W, strain BNI4, stronger effect = lower value 1.01 | S. cerevisiae deletion strains, locus YNL250W, strain rad50, stronger effect = lower value 1.01 | S. cerevisiae deletion strains, locus YNL271C, strain bni1, stronger effect = lower value 1.02 | S. cerevisiae deletion strains, locus YNL298W, strain CLA4, stronger effect = lower value 1.03 | S. cerevisiae deletion strains, locus YNL307C, strain MCK1, stronger effect = lower value 1.02 | S. cerevisiae deletion strains, locus YNL322C, strain KRE1, stronger effect = lower value 1.01 | S. cerevisiae deletion strains, locus YNR052C, strain pop2, stronger effect = lower value 1.02 | S. cerevisiae deletion strains, locus YOL006C, strain TOP1, stronger effect = lower value 1.02 | S. cerevisiae deletion strains, locus YOL012C, strain htz1 1.44 | S. cerevisiae deletion strains, locus YOL147C, strain pex11, stronger effect = lower value 1.02 | S. cerevisiae deletion strains, locus YOR061W, strain CKA2, stronger effect = lower value 1 | S. cerevisiae deletion strains, locus YOR069W, strain VPS5, stronger effect = lower value 0.999 | S. cerevisiae deletion strains, locus YOR136W, strain idh2, stronger effect = lower value 1.02 | S. cerevisiae deletion strains, locus YOR144C, strain elg1, stronger effect = lower value 1.02 | S. cerevisiae deletion strains, locus YOR184W, strain ser1, stronger effect = lower value 1.02 | S. cerevisiae deletion strains, locus YOR231W, strain MKK1, stronger effect = lower value 0.987 | S. cerevisiae deletion strains, locus YOR316C, strain cot1, stronger effect = lower value 1.02 | S. cerevisiae deletion strains, locus YPL055C, strain LGE1, stronger effect = lower value 1 | S. cerevisiae deletion strains, locus YPL256C, strain CLN2, stronger effect = lower value 0.971 | S. cerevisiae deletion strains, locus YPR119W, strain clb2, stronger effect = lower value 1.03 | S. cerevisiae deletion strains, locus YPR141C, strain kar3, stronger effect = lower value 1.03 | S. cerevisiae deletion strains, locus YPR163C, strain tif3, stronger effect = lower value 1.02 | S. cerevisiae deletion strains, locus YPR167C, strain met16, stronger effect = lower value 1.02 | S. cerevisiae deletion strains, strain wtn01, stronger effect = lower value 1.02 | S. cerevisiae strains, strain wild type, stronger effect = lower value 1.01
active: S. cerevisiae deletion strains, locus YPL241C, strain CIN2, stronger effect = lower value 1.09 [resistant]
